# Laboratory results taken from PubChem BioAssay AID686978 (National Center for Advancing Translational Sciences (NCATS), 2013).
# Where “and” joins values, the source holds several entries; their conditions need not be identical. Equal entries are not always repeated. The whole screen tested about 420,000 compounds, of which about 64,000 (15%) were called active. Inconclusive results (about 27%) are left out. Only a sample is shown. Values without a mark were called inactive. Calls come from the whole dose curve; as a rule, active = well fitted inhibition curve with a large enough effect; inconclusive = small, poorly fitted or top-dose-only effect; inactive = flat fitted curve, though single readings scatter.
# Assay: qHTS for Inhibitors of human tyrosyl-DNA phosphodiesterase 1 (TDP1): qHTS in cells in absence of CPT; note: nearly all actives have a fitted effect of over 55% in size
# Conditions: DT40 Tdp1-/- hTDP1 cells, no CPT, ATP luminescence, 48 h; activity change, negative = growth inhibition: at 46.2 µM (top of the series)
# Method in brief: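 No-CPT arm: Tdp1-/-;hTDP1 DT40 cells (400/well) plus compounds, incubated ≥48 hr at 37 °C. Readout CellTiter-Glo luminescence.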
# % is set by controls: 0 for no effect and ±100 for the full control effect; potency is the fitted concentration of half-maximal effect.
SMILES,"activity change, negative = growth inhibition [%]",Potency
COc1ccccc1CNC(=O)CCCNS(=O)(=O)c1cccc2nsnc12,-2.92,–
O=C(NCC(=O)N1CCCC(C(F)(F)F)C1)c1ccccc1F (centres undefined),-11.8,–
Cc1ccc(-c2csc(NC(=O)Cc3cccs3)n2)cc1C,-1.64,–
CCCCc1ccc(NC(=S)N2CCCC(CO)C2)cc1 (centres undefined),-12.3,–
COc1ccc(C(N)c2csc(NC(=O)Nc3cccc(C(F)(F)F)c3)n2)cc1 (centres undefined),–,13 µM (active)
CCSc1nnc(-c2cc3c(s2)-c2ccccc2CC3)o1,-24,–
CC(C)CNC(=O)/C=C/C(=O)O,-14.9,–
C=C(C)c1cccc(C(C)(C)NC(=O)N2CCN(c3ncccn3)CC2)c1,-17.4,–
Cc1sc2nc(-c3ccccc3F)oc(=O)c2c1C,1.12,–
CCOC(=O)c1[nH]cnc1C(=O)NC1CCCCC1,-10.9,–
COCc1ccc(CN2CCC(Oc3ccc(C(=O)NCc4ccccn4)cc3)CC2)o1,-22.1,–
COc1ccc(NC(=O)CCS(=O)(=O)c2cc3c(cc2Cl)NC(=O)CO3)cc1OC,15.1,–
CN(C)c1ccc(/C=C/C(=O)c2ccc(C(C)(C)C)cc2)cc1[N+](=O)[O-],–,23.1 µM (active)
CCCCOP(=O)(c1ccc(N(C)C)cc1)C(O)c1cc(OC)ccc1OC (centres undefined),1.13,–
Cc1cc(C)nc(-n2nc(C)cc2NC(=O)c2ccc(F)cc2F)n1,–,6.51 µM (active)
COC(=O)CCC(=O)N1CCCC(CO)(Cc2ccccc2)C1 (centres undefined),-38.2,–
CCOc1ccc(C(CC(=O)O)NC(=O)COc2ccccc2)cc1 (centres undefined),-10,–
O=C(CCNS(=O)(=O)c1ccc(Br)s1)NCc1ccccc1Cl,-6.47,–
CCOC(=O)N1CCN(S(=O)(=O)N2CCCC(C(=O)NCCCN3CCC(C)CC3)C2)CC1 (centres undefined),21.8,–
Cc1cccc(-n2c(C)cc(/C=N/NC(N)=S)c2C)c1,–,5.8 µM (active)
Cc1ccccc1/C=C\c1nc(O)c([N+](=O)[O-])c(=O)[nH]1,1.57,–
O=C(NCc1ccncc1)c1ccc(NS(=O)(=O)c2cccc([N+](=O)[O-])c2)cc1,-6.11,–
COc1ccc(-c2c(NC(=O)c3ccco3)oc3ccc(Cl)cc3c2=O)cc1,-0.195,–
CCCc1nn2c(=O)cc(CSCC(=O)Nc3cccc(C)c3)nc2s1,18.6,–
Cc1nnc(SCC(=O)Nn2cnnc2)s1,-9.49,–
NC1=NC2(CCCCC2)N(c2ccc(F)cc2F)C(N)=N1,-19.6,–

SMILES,"activity change, negative = growth inhibition [%]",Potency
CCN1CCN(C(=O)C2CCN(S(=O)(=O)c3cc(Cl)ccc3Cl)CC2)CC1,-22.5,–
Cc1ccc(C)c(CN2C(=O)c3ccccc3S(=O)c3ccc(C(=O)N4CCOCC4)cc32)c1 (centres undefined),-28.2,–
Cc1cc(C(=O)Nc2c(C)nn(Cc3ccccc3)c2C)on1,3.16,–
CCc1ccc(OC2(C)CCN(CCOc3ccc(C)cc3)C2)cc1 (centres undefined),-28.4,–
N#Cc1cc([N+](=O)[O-])ccc1NC(=O)COC(=O)c1cnccn1,-19.1,–
CCOC(=O)C(=CNc1cccc(C)n1)C(=O)OCC,-0.363,–
CSc1nc(Nc2ccc(F)cc2)cc(-c2ccccc2)n1,–,23.1 µM (active)
COc1ccc(F)cc1C(=O)C1CCCN(C(=O)CCc2ccccn2)C1 (centres undefined),–,18.4 µM (active)
O=C(c1c(F)cccc1F)N1CCN(c2ncc(Br)cn2)CC1,-26.9,–
CN(C)S(=O)(=O)c1cccc(NC(=O)COC(=O)/C=C/c2cccs2)c1,-17.5,–
CN(CC(=O)Nc1cccc(F)c1)C(=O)C1CSC2(C)CCC(=O)N12 (centres undefined),-3.64,–
CC(=O)Oc1c2c(c3c(c1CC=C(C)C)O[C@@]14C(=CC5CC1C(C)(C)OC4(C/C=C(\C)C(=O)O)C5=O)C3=O)OC(C)(CCC=C(C)C)C=C2 (some centres undefined),–,1.3 µM (active)
CCCc1nc2ccccc2c(C(=O)OCc2nnc(-c3cc(OC)c(OC)c(OC)c3)o2)c1CC,–,23.1 µM (active)
CC(C)CN1C(=O)CN(S(C)(=O)=O)CC1(C)C(=O)NCc1ccccc1 (centres undefined),8.49,–
CN1CCC(=NNC(=O)c2ccc(N(Cc3ccc(Cl)cc3)S(C)(=O)=O)cc2)CC1,-7.52,–
CCOC(=O)c1c(NC(=O)c2ccc(Br)o2)sc2c1CCCC2,-27.4,–
CCC1(C)Cc2c(sc3nc(SC)nc(N)c23)CO1 (centres undefined),-40,–
O=C(CC[C@H]1O[C@@H](n2ccc(=O)[nH]c2=O)[C@H](O)[C@@H]1O)N[C@H](Cc1ccccc1)C(=O)NCc1ccco1,24.1,–
CCC(=O)Nc1ccc(C)cc1-c1nc2ccccc2n(Cc2ccccc2)c1=O,-15.3,–
COC(=O)c1cc(C)sc1NC(=O)CC1Nc2ccccc2NC1=O (centres undefined),-15.1,–
COc1ccc(NS(=O)(=O)c2ccc(NC(=S)NC(=O)CC(C)C)cc2)cc1,–,18.4 µM (active)
CCCC(C(=O)N1CCOCC1)N1C(=O)C2C3C=CC(C3)C2C1=O (centres undefined),-3.04,–
CC(C)(C)C(=O)NC1CC2CCCC(C1)N2C(=O)Nc1ccccc1F (centres undefined),1.81,–
Cc1nn(Cc2ccccc2)c(C)c1C(=O)NCCCN1CCCC1=O,20,–
Cc1cccc(S(=O)(=O)N(C)C[C@@H]2OCc3cnnn3CCCC(=O)N([C@H](C)CO)C[C@@H]2C)c1,-24.7,–
CCOC(=O)C1=C(C)NC(=O)N(C(C)=O)C1c1ccc(Cl)cc1 (centres undefined),-29,–

SMILES,"activity change, negative = growth inhibition [%]",Potency
COc1ccc(C(=O)NC(=S)Nc2ccc(N3CCCC3)cc2)cc1OC,–,8.2 µM (active)
COc1cc(-c2n[nH]c(=S)n2Cc2ccccc2)cc(OC)c1OC,-25,–
CC(CC(=O)N1CCN(c2ccccc2)CC1)c1ccccc1 (centres undefined),-24,–
CC(Nc1nc(N2CCCC2)nc2ccccc12)c1ccccc1 (centres undefined),–,20.6 µM (active)
O=C(CCS(=O)(=O)Cc1ccccc1F)NCCCN1CCCCC1,-11.3,–
COc1ccc(CCNc2nc(C)cc(C)n2)cc1OC,0.652,–
CC(=O)Nc1ccc(NC(=O)c2ccc3c(c2)C(=O)N(c2ccccc2C)C3=O)cc1,5.82,–
Cc1cc(C)n(CCNCc2c(C(=O)N3C[C@@H](C)O[C@@H](C)C3)nc3ccc(Cl)cn23)n1,-0.569,–
O=C(NCc1cccnc1)c1ccc2nc([C@@H]3O[C@H](CO)[C@H](O)[C@H](O)[C@H]3O)[nH]c2c1,-3.78,–
O=C1CC[C@H](O)CCN1[C@H](CSc1ccc(Br)cc1)Cc1ccccc1,–,15.8 µM (active) and 16.4 µM (active)
CCC(=O)N(Cc1cc2cc(OC)ccc2[nH]c1=O)c1ccccc1C,-18.3,–
NS(=O)(=O)c1cccc(NC(=O)CC23CC4CC(CC(Br)(C4)C2)C3)c1,-2.07,–
Cc1ccc(CNC(=O)c2ccc(CS(=O)Cc3cccc(Cl)c3)o2)cc1 (centres undefined),-6.34,–
CCOc1cc(/C=N/n2cnnc2)c(Br)cc1O,-16.7,–
CCOc1ccccc1CNC(=O)c1ccc2c(c1)nc1n2CCC(C)C1 (centres undefined),-5.23,–
Cc1cccc(NC(=O)CCN2CC(C)CC(C)C2)c1 (centres undefined),13.4,–
Cc1nn(CC(=O)Nc2ccc3c(c2)OCO3)c(C)c1[N+](=O)[O-],-10.4,–
CCn1nc(C(=O)NNS(=O)(=O)c2cc(/C=C/C(=O)O)cc(OC)c2OC)c2ccccc2c1=O,6.78,–
CCCCN(C=O)c1c(CC)nc2c(OCCC3CCCCC3)cccn12,–,9.2 µM (active)
O=C(Nc1ccc(OC(F)(F)F)cc1)c1ccc2c(c1)no[n+]2[O-],–,3.66 µM (active)
COc1ccc(/C=C/c2noc(-c3ccccc3OC(C)=O)n2)cc1,-13.5,–
CCc1nnc(NC(=O)c2cccc(S(=O)(=O)N(C)c3ccc(OC)cc3)c2)s1,-20,–
Cc1cccc(NC(=O)c2ccc([N+](=O)[O-])o2)c1,–,9.2 µM (active)
CC(C)N1C(=O)c2ccccc2NC(=O)C1C(=O)NCc1cccs1 (centres undefined),9.26,–
COc1ccc(/C=N/NC(=O)Nc2ccc3nsnc3c2)c(OC)c1,14.1,–
CC(C)N(C)C(=O)CCc1nnc(CCc2c[nH]c3ccccc23)o1,-6.57,–

SMILES,"activity change, negative = growth inhibition [%]",Potency
CC1(C)C(C=C(Cl)Cl)C1C(=O)NC(O)C(=O)c1ccccc1 (centres undefined),-29.8,–
CN1C(=O)/C(=C\c2ccc(-c3ccccc3)o2)SC1=S,-28.6,–
c1csc(CN2CCN(Cc3cccs3)C2c2cccs2)c1,9.91,–
COC(=O)Cc1nc2ccccc2[nH]1,-22.4,–
COc1ccc(N(C(=O)c2snc(C(N)=O)c2N)C(C(=O)NC2CCCC2)c2ccco2)cc1OC (centres undefined),-1.62,–
Cc1ccc(OCCSc2nc(-c3cccs3)nc3cc(=O)[nH]n23)cc1Cl,–,29.1 µM (active)
Cc1c(CCOC(=O)CC23CC4CC(CC(C)(C4)C2)C3)sc[n+]1Cc1ccc([N+](=O)[O-])cc1,–,18.4 µM (active)
O=C(NC(=S)Nc1ccc(S(=O)(=O)N2CCOCC2)cc1)c1ccccc1[N+](=O)[O-],-27.2,–
CC1CC(C)CN(S(=O)(=O)c2cccc(C(=O)N3C(=O)c4cccc(N)c4C3=O)c2)C1 (centres undefined),5.73,–
O=C(O)C1CCN(S(=O)(=O)N2CCOCC2)CC1,0.819,–
CCNC(=O)c1cccc(NC(=O)C2CC(=O)N(CCc3ccccc3)C2)c1 (centres undefined),7.49,–
O=C(CCNC(=O)c1ccc(Cl)cc1)NC1CCCc2ccccc21 (centres undefined),4.52,–
C/C(=N\NC(=O)c1cccc(N2CCCC2=O)c1)c1ccc(N)cc1,-4.2,–
Cc1ccc(NC(=O)C(=O)NCc2ccco2)c(C)c1,-25.9,–
CCOc1cc2c(Cl)ncnc2c(OCC)c1OCC,-0.504,–
COc1ccc(S(=O)(=O)N2CCC(C(=O)N3CCc4ccccc4C3)CC2)cc1OC,–,29.1 µM (active)
O=C(c1cccs1)C1C(c2ccc(Br)cc2)NC(=S)NC1(O)C(F)(F)F (centres undefined),-27.6,–
COc1cnc(-c2ccccn2)nc1Oc1ccc(C(C)(C)C)cc1,–,4.61 µM (active)
COc1ccc(CCNC(=O)COC(=O)c2ncc(Cl)c(Cl)c2Cl)cc1OC,3.75,–
Cc1c(CCC(=O)O)c(=O)oc2cc(OCc3ccc(Br)cc3)ccc12,17,–
CC1CC(=O)Nc2ccccc2N1S(=O)(=O)c1cccs1 (centres undefined),-2.79,–
O=C(Nc1nonc1-c1ccc(Cl)cc1)c1ccco1,-16.8,–
CCCN(CCC)C(=S)Nc1cc(C(=O)OC)ccc1C(=O)OC,–,18.4 µM (active)
Cc1cc(C(C)(C)C)oc1C(=O)N(CC(=O)NC1CCCC1)Cc1ccc(Cl)cc1,–,14.1 µM (active)
CCc1[nH]nc(C(=O)N2CCCC(CO)(Cc3ccc(F)cc3F)C2)c1C (centres undefined),-24.1,–
CCOCCCNC(=S)Nc1ccc2nc(N3CCN(CC)CC3)cc(C)c2c1,-3.03,–
